From PubChem BioAssay
Only some compounds are listed: those with a hit (about 2.2% of all), similar ones and a draw of the others.
aSyn rescue: alpha-synuclein toxicity inhibition in yeast; Potency, µM (top dose mostly 46.1 µM), inactives show top-dose growth rescue (activation), usual class: activators; Yeast expressing alpha-synuclein, growth rescue, BacTiter-Glo, 24 h; 0.14% of 370,000 active; also: % of control where 0% means no effect; nearly all actives have a fitted effect of over 65% in size
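Readout is rescue of growth in alpha-synuclein-expressing yeast, so inhibitors of toxicity appear as activators. Growth after 24 hr at 30 deg C in galactose medium is quantified by luminescence.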
Mito fusion act: blocks mitochondrial division or promotes mitochondrial fusion. S. cerevisiae fusion-defective mutant growth rescue, CellTiterGlo 48 h. Potency, µM (series often up to 46.1 µM), for inactives: top-dose growth rescue (activation), most hits filed as activators. 0.23% of 320,000 active. AID 485298; also: % of control where 0% means no effect; nearly all actives have a fitted effect of over 45% in size
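S. cerevisiae fusion-defective temperature-sensitive mutants (e.g. fzo1-1, mgm1-5) grown 48 h at 37C in YPEG (ethanol/glycerol non-fermentable) medium with 23 nl compound per well; growth rescue read as CellTiterGlo luminescence.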
Abeta yeast res: A-beta toxicity reversal in yeast; yeast expressing A-beta42, growth rescue, OD600, 48 h; response scale: 0% DMSO, 100% iron-clioquinol control; 0.063% of 410,000 active; Potency, µM (titrated, usually from 46.1 µM), usual class: activators; AID 1347071; also: nearly all actives have a fitted effect of over 55% in size
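Yeast A-beta toxicity model in growth medium with pinned compounds, 48 h at 30 C; growth read as absorbance at 600 nm. Normalized to FeCl3/clioquinol equimolar mix (positive) and DMSO (negative).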
TDP-43 yeast inh: inhibitors of TDP-43 toxicity in yeast | TDP-43 expressing yeast growth rescue, BacTiter-Glo, 24 h | Potency, µM (top dose mostly 46.1 µM), for the others: top-dose growth rescue (activation), most hits filed as activators | 1.8% of 410,000 active; also: % of control where 0% means no effect; nearly all actives have a fitted effect of over 50% in size
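Galactose-induced TDP-43 yeast, OD600=0.02, compound pinned; 24 hr, 30 deg C; BacTiter-Glo luminescence for growth. Inhibitors of TDP-43 toxicity read as activators.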
FUS yeast rescue: suppressors of FUS proteinopathy in yeast | AID 1347120 | Potency, µM (highest dose often 76.6 µM), usual class: activators | S. cerevisiae FUS-expressing, growth rescue, OD600, 24 h | 0.24% of 390,000 active;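 also: plate controls were DMSO vehicle for no effect and reference control for full effect; nearly all actives have a fitted effect of over 55% in size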
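Restored growth of FUS-toxic S. cerevisiae, read as 600 nm absorbance after 24 h at 30C in galactose medium (starting OD 0.005). Controls CP55940 and DMSO.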
Numbers without * were called inactive; [ ] = another dose, or the depositor's remark. Calls follow the shape of the dose curve; as a rule, active = well fitted curve in the direction sought with a large enough effect; inconclusive = small, poorly fitted or top-dose-only effect, or another doubt; inactive = no such curve, though single readings can be large; an effect the other way counts as inactive or inconclusive. Potency is read from the fitted curve at half-maximal effect.

What do the screens show for `Cc1ccc(O)c(N)c1`?
aSyn rescue: -11%; Mito fusion act: 4%; Abeta yeast res: inactive; TDP-43 yeast inh: 17%; FUS yeast rescue: inactive

What do the screens show for `CCn1ccc2c(OCC(=O)Nc3ccccc3C)cccc2c1=O`?
Abeta yeast res: inactive; TDP-43 yeast inh: 13µM*; FUS yeast rescue: inactive

Results for Cc1cc(C)nc(NC(=NCCc2c[nH]c3ccc(Cl)cc23)NC(=O)c2ccccc2C)n1 ?
aSyn rescue: 0.56µM*; Abeta yeast res: inactive; TDP-43 yeast inh: 5%; FUS yeast rescue: inactive

How did Cn1nnc(NC(=S)NC(=O)c2ccc3ccccc3c2)n1 do in these assays?
aSyn rescue: -2%; Abeta yeast res: inactive; TDP-43 yeast inh: inconclusive; FUS yeast rescue: inactive

Results for N/C(=N\OC(=O)c1ccccc1Cl)c1ccccn1 ?
aSyn rescue: -27%; Mito fusion act: -3%; Abeta yeast res: inactive; TDP-43 yeast inh: -27%; FUS yeast rescue: inactive

How did O=[N+]([O-])c1cc(C(F)(F)F)ccc1NCCc1c[nH]c2ccccc12 do in these assays?
aSyn rescue: 4%; Mito fusion act: -7%; Abeta yeast res: inactive; TDP-43 yeast inh: 22µM*; FUS yeast rescue: inactive

How did Cc1cc(C(F)(F)F)n2nc(-c3cnn(C)c3C(F)(F)F)c(Br)c2n1 do in these assays?
aSyn rescue: 5%; Mito fusion act: 0%; Abeta yeast res: inactive; TDP-43 yeast inh: 13µM*; FUS yeast rescue: inactive

What do the screens show for `COc1ccccc1Nc1nc(C)c(C(=O)Nc2ccccc2)s1`?
aSyn rescue: -10%; Mito fusion act: 5%; Abeta yeast res: inconclusive; TDP-43 yeast inh: -10%[0.397 µM]; FUS yeast rescue: inactive

How did COc1ccc2cc(CNc3ccc(OC)c(OC)c3)c(=O)n(CC(=O)Nc3ccc(C)cc3)c2c1 do in these assays?
aSyn rescue: 5%; Abeta yeast res: inactive; TDP-43 yeast inh: 4%; FUS yeast rescue: inactive

Results for O=C(c1c(F)cccc1F)N1CCN(c2cccc(C(F)(F)F)c2)CC1 ?
aSyn rescue: 14%; Mito fusion act: 6%; Abeta yeast res: inactive; TDP-43 yeast inh: 16µM*; FUS yeast rescue: inactive

What do the screens show for `O=C1CC(c2ccc(O)c(O)c2)Oc2cc(O)cc(O)c21` (stereo not given)?
aSyn rescue: 1%; Mito fusion act: 9%; Abeta yeast res: inactive; TDP-43 yeast inh: 8%; FUS yeast rescue: inactive

What do the screens show for `COc1ccc(N2CCC(CNC(=S)Nc3cc(C)ccc3C)C2)cc1` (stereo not given)?
aSyn rescue: inconclusive; Mito fusion act: 14%; Abeta yeast res: inconclusive; TDP-43 yeast inh: 14µM*; FUS yeast rescue: inactive

Results for O=C(COc1ccccc1)N1CCN(c2ncnc3c2cnn3-c2ccccc2)CC1 ?
aSyn rescue: 9%; Mito fusion act: 11%; Abeta yeast res: inactive; TDP-43 yeast inh: 14µM*; FUS yeast rescue: inactive

Results for CCCC(CC)Sc1nc2c([nH]1)c(=S)n(C)c(=O)n2C (stereo not given) ?
aSyn rescue: 7%; Abeta yeast res: inactive; TDP-43 yeast inh: 35µM*

How did CC1CN(C(=O)c2ccccc2OCc2ccc(Cl)cc2Cl)CC(C)O1 (stereo not given) do in these assays?
aSyn rescue: 9%; Mito fusion act: 27%; Abeta yeast res: inactive; TDP-43 yeast inh: 28µM*; FUS yeast rescue: inactive

Results for CC[C@H](C)[C@@H]1NC(=O)[C@H]([C@@H](C)CC)NC(=O)[C@@H](CC(C)C)NC(=O)[C@H](Cc2ccccc2)NC(=O)[C@H](Cc2ccccc2)NC(=O)[C@@H]2CCCN2C(=O)[C@@H]2CCCN2C(=O)[C@H](C(C)C)NC(=O)[C@H](CC(C)C)NC1=O ?
aSyn rescue: 0%; Abeta yeast res: inactive; TDP-43 yeast inh: 19%; FUS yeast rescue: 18µM*

What do the screens show for `CCC1=Nc2cc(C(=O)NCc3ccco3)ccc2Sc2ccccc21`?
aSyn rescue: 10%; Mito fusion act: inconclusive; Abeta yeast res: inactive; TDP-43 yeast inh: inconclusive; FUS yeast rescue: inactive

What do the screens show for `CCCC1CCC2(CCC(=O)N2CCOC)CC1` (stereo not given)?
FUS yeast rescue: inactive

How did Cc1ccc(Nc2ccc(C(=O)O)cc2[N+](=O)[O-])cc1 do in these assays?
aSyn rescue: 1%; Mito fusion act: inconclusive; Abeta yeast res: inactive; TDP-43 yeast inh: 2.8µM*; FUS yeast rescue: inactive

Results for COc1ccc(CC(=O)N2CCc3cc(OC)c(OC)cc3C2)cc1 ?
aSyn rescue: 2%; Mito fusion act: -1%; Abeta yeast res: inactive; TDP-43 yeast inh: 8%; FUS yeast rescue: inactive

Results for Cc1cccc(N2CCN(C(=O)C3CCN(S(=O)(=O)c4cccc5cccnc45)CC3)CC2C)c1 (stereo not given) ?
aSyn rescue: 7%; Mito fusion act: -1%; Abeta yeast res: inactive; TDP-43 yeast inh: 11%; FUS yeast rescue: 22µM*

Results for COc1cccc(C(=O)N2c3ccccc3Sc3ccccc32)c1 ?
aSyn rescue: 24%; Mito fusion act: inconclusive; Abeta yeast res: inactive; TDP-43 yeast inh: 22µM*; FUS yeast rescue: inactive

Results for COc1ccc([C@H]2CC(=O)C=C(c3cccc(Cl)c3)C2)cc1 ?
aSyn rescue: 0%; Mito fusion act: inconclusive; Abeta yeast res: inactive; TDP-43 yeast inh: 18µM*; FUS yeast rescue: inactive

How did C=CCC[C@@H](Cc1ccc(F)cc1)C(=O)OC[C@H]1CCCN1C(=O)[C@@H](CC=C)CC(=O)N[C@H](CO)Cc1ccccc1 do in these assays?
aSyn rescue: -1%; Abeta yeast res: inactive; TDP-43 yeast inh: 19%; FUS yeast rescue: inconclusive

What do the screens show for `COc1cccc(C(=O)NCCc2csc(-c3ccc(Cl)cc3)n2)c1`?
Abeta yeast res: inactive; TDP-43 yeast inh: 35µM*; FUS yeast rescue: inactive

Results for COc1ccc(Nc2nc(C)c(-c3ccccc3)s2)cc1 ?
aSyn rescue: -18%; Mito fusion act: -1%; Abeta yeast res: inactive; TDP-43 yeast inh: 13µM*

How did O=[N+]([O-])c1ccc(O)c(NC(=S)Nc2ccccc2)c1 do in these assays?
aSyn rescue: -10%; Mito fusion act: -1%; Abeta yeast res: inactive; TDP-43 yeast inh: 13µM*; FUS yeast rescue: inactive

Results for CCC(=O)N1c2ccccc2CC1C(=O)NCCN1CCN(c2cccc(C)c2C)CC1 (stereo not given) ?
Abeta yeast res: inactive; TDP-43 yeast inh: 1%; FUS yeast rescue: inactive

Results for COCC(C)NC(=O)c1cc2c(=O)n3cccc(C)c3nc2s1 (stereo not given) ?
Abeta yeast res: inactive; TDP-43 yeast inh: 18%; FUS yeast rescue: inactive

How did CCOC(=O)c1ccc(NC(=O)c2cccc3c2C(=O)N(CC2CCCO2)C3)cc1 (stereo not given) do in these assays?
aSyn rescue: 3%; Mito fusion act: 11%; Abeta yeast res: inactive; TDP-43 yeast inh: 22µM*; FUS yeast rescue: inconclusive

What do the screens show for `Cc1c(C2(c3cc(C(C)C)c(O)c(Br)c3C)OS(=O)(=O)c3ccccc32)cc(C(C)C)c(O)c1Br`?
aSyn rescue: -14%

What do the screens show for `Fc1ccc(Nc2ncnc3onc(-c4ccc(Cl)cc4)c23)cc1Cl`?
Abeta yeast res: inactive; TDP-43 yeast inh: inconclusive; FUS yeast rescue: inactive

How did CCOC(=O)N1CCN(c2nc(-c3ccc(F)cc3)cs2)CC1 do in these assays?
aSyn rescue: -17%; Mito fusion act: -1%; Abeta yeast res: inactive; TDP-43 yeast inh: 20µM*; FUS yeast rescue: inactive
